Data taken from PubChem BioAssay (NCATS).
Records with an inconclusive call do not appear. Entries that show only a call come without a potency. Active and inactive are the calls of the source. Unless noted, calls come from the whole dose curve; as a rule, active = well fitted curve in the direction sought with a large enough effect; inconclusive = small, poorly fitted or top-dose-only effect, or another doubt; inactive = no such curve, though single readings can be large; an effect the other way counts as inactive or inconclusive.

Key:
[1] = High-throughput drug toxicity screening in the BPDCN cell line Cal-1 (AID 1224825; call rule not given here); details: Cal-1 BPDCN cell viability, qHTS; at 45.8 µM (top of the series) unless noted
In short: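 Exponentially growing Cal-1 cells, 500 per well in phenol red-free RPMI with 10% FBS, were exposed to compounds for 48 h at 37 °C, 5% CO2. Viability was read by CellTiter-Glo luminescence and normalised to DMSO (100%) and 9.2 uM bortezomib (0%).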

[2] = qHTS assay for measurement of the activity of small molecule inhibitors on Zika virus induced Caspase-3 activity in human iPSC derived neural progenitor cells (hNPCs) (AID 1224857); note: nearly all actives have a fitted effect of over 65% in size
In short: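 Zika virus (2 FFU/cell) infection of human iPSC-derived NPCs, 6 h, following 1 h compound preincubation. Read-out: Caspase-Glo 3/7 luminescence.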

[3] = qHTS assay for measurement of the activity of small molecule inhibitors on Zika virus induced Caspase-3 activity in human astrocytoma cells (AID 1224859)
In short: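 Caspase activation in ZIKV-infected SNB-19 cells (2 FFU/cell, 6 h) measured by Caspase-Glo 3/7 luminescence after 30 min RT; compound pre-incubated 1 h; normalised to uninfected and infected controls.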

[4] = qHTS Screen of the MIPE 4.0 Collection Against Ewings Sarcoma (TC71) (AID 1259253); note: nearly all actives have a fitted effect of over 40% in size; note: potency is the fitted concentration of half-maximal effect
In short: (§1)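 Measured: ATP luminescence (CellTiter-Glo) 10 min after reagent addition, following 48 h drug treatment. Relative luciferase units converted to percent activity, with no-cell wells as full and DMSO wells as zero inhibition.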

[5] = qHTS assay to identify small molecule inhibitors of chordoma cells - UCH-1 (AID 1259355); note: nearly all actives have a fitted effect of over 55% in size
In short: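 Luminescent ATP read-out (CellTiter-Glo, 30min at room temperature) measured viability of UCH-1 cells exposed for 48hr to test drugs at 15 concentrations, co-dosed with a five-agent combination of auranofin, camptothecin, doxorubicin, rubitecan and topotecan.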

[6] = qHTS assay to identify small molecule inhibitors of chordoma cells - UCH-2 (AID 1259356)
[7] = P-glycoprotein substrates identified in KB-8-5-11 adenocarcinoma cell line, qHTS therapeutic library screen (AID 1346987); note: nearly all actives have a fitted effect of over 65% in size
In short: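 Steps: plate 500 KB-8-5-11 cells/well in DMEM + 10% FCS (colchicine removed); pin compounds in dose-response; incubate 72 h, 37 degree C, 5% CO2; add CellTiter-Glo, 5 min; read luminescence.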

[8] = qHTS Screen of the MIPE 4.0 Collection Against Ewings Sarcoma (EW8) (AID 1259255); note: nearly all actives have a fitted effect of over 35% in size; note: potency is the fitted concentration of half-maximal effect
In short: as §1

[9] = Identifying Small Molecule Inhibitors of Pancreatic Cancer Stem Cells (Panc1, Adherent) (AID 1259362); details: Potency: viability; note: potency is the fitted concentration of half-maximal effect
In short: (§2)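 After a 4 h attachment period, compounds were pinned into wells and cultures held 48 h under standard incubator conditions. Viability was then measured as CellTiter-Glo luminescence following 10 min at room temperature.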

[10] = qHTS Screen of the MIPE 4.0 Collection Against Ewings Sarcoma (TC32) (AID 1259256); note: nearly all actives have a fitted effect of over 45% in size; note: potency is the fitted concentration of half-maximal effect
In short: as §1

[11] = P-glycoprotein substrates identified in KB-3-1 adenocarcinoma cell line, qHTS therapeutic library screen (AID 1346986);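 note: potency is the fitted concentration of half-maximal effect; potency is for cytotoxicity meaning loss of cell viability; nearly all actives have a fitted effect of over 60% in size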
In short: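 Resistance attributable to P-gp was assessed by comparing AC50 in KB-8-5-11 with parental KB-3-1 and by tariquidar reversal. Cells were exposed 72 h and viability read by CellTiter-Glo.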

[12] = Identifying Small Molecule Inhibitors of Pancreatic Cancer Stem Cells (A2780, Spheroid) (AID 1259357); details: Potency: A2780 spheroid viability;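 note: potency is the fitted concentration of half-maximal effect; compound exposure lasted 48 h before the ATP luminescence read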
In short: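 Cytotoxicity read by CellTiter-Glo luminescence after 48 h compound exposure at 37C; percent activity scaled between DMSO-treated cells and cell-free wells. Spheroid formats used cells pre-formed 14 days in stem cell media on hydrogel.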

[13] = Identifying Small Molecule Inhibitors of Pancreatic Cancer Stem Cells (SN12C, Adherent) (AID 1259358);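 note: cell survival measured after 48 h of compound exposure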
In short: as §2

[14] = Identifying Small Molecule Inhibitors of Pancreatic Cancer Stem Cells (Panc1, Spheroid) (AID 1259359); details: Panc1 spheroid cancer stem cell viability;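 note: potency is the fitted concentration of half-maximal effect; compound exposure lasted 48 h before reading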
In short: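 Adherent (2D) versus sphere (3D) formats; spheres generated 14 d in SCM beforehand. Compound transferred by pin tool after 4 h, 48 h incubation, CellTiter-Glo endpoint.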

[15] = Natriuretic polypeptide receptor (hNpr1) antagonism - Pilot counterscreen GloSensor control cell line (AID 1347045; calls by dose curve; note: potency is the fitted concentration of half-maximal effect)
In short: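 Luminescence was read before and 20 min after adding 50 uM SNP, which stimulates soluble guanylyl cyclase. The HEK293 cells expressing the GloSensor cGMP sensor had been preloaded with 2% reagent for 2 h and treated with compound.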

[16] = target: Atrial natriuretic peptide receptor 1 (Homo sapiens) (UniProt P16066); test: Natriuretic polypeptide receptor (hNpr1) antagonism - Pilot screen (AID 1347049; calls by dose curve;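 note: agonist-evoked cGMP luminescence read 20 min after hNppA addition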)
Sequence of Atrial natriuretic peptide receptor 1 (Homo sapiens) (P16066 whole entry, looked up): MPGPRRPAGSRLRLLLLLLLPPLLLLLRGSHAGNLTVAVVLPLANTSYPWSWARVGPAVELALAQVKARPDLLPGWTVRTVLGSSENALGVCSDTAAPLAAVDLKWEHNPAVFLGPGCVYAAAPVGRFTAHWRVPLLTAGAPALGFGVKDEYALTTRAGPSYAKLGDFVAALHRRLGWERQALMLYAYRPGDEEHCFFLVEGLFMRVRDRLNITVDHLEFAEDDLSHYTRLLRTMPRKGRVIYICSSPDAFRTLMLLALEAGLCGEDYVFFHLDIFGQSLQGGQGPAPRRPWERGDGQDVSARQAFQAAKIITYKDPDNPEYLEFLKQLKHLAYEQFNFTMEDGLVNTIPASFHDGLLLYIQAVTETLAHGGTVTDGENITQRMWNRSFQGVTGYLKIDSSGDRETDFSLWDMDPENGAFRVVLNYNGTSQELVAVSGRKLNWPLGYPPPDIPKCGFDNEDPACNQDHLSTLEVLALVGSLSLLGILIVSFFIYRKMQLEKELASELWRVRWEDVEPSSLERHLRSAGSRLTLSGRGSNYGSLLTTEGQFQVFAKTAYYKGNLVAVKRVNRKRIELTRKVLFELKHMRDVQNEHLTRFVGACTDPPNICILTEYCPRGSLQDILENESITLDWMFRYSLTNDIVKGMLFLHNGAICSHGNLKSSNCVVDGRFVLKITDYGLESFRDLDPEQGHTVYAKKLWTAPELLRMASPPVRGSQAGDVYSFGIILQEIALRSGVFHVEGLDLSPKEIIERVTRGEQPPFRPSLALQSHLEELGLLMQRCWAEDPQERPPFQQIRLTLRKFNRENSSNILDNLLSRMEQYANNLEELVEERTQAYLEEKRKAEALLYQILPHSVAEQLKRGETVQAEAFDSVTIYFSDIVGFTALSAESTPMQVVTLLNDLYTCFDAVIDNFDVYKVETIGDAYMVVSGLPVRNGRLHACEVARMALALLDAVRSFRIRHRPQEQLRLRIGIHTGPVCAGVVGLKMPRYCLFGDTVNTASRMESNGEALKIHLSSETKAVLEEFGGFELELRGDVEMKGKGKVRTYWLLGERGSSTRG
In short: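 HEK293 cells co-expressing hNpr1 and the GloSensor pGS-40F cGMP luciferase sensor were preloaded with 2% GloSensor reagent for 2 h. Compounds were added for 30 min at room temperature, then cells were stimulated with 0.1 nM hNppA for 20 min before luminescence readout.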

[17] = target: Atrial natriuretic peptide receptor 2 (Homo sapiens) (UniProt P20594); test: Natriuretic polypeptide receptor (hNpr2) antagonism - Pilot subtype selectivity assay (AID 1347050; calls by dose curve)
Sequence of Atrial natriuretic peptide receptor 2 (Homo sapiens) (P20594 whole entry, looked up): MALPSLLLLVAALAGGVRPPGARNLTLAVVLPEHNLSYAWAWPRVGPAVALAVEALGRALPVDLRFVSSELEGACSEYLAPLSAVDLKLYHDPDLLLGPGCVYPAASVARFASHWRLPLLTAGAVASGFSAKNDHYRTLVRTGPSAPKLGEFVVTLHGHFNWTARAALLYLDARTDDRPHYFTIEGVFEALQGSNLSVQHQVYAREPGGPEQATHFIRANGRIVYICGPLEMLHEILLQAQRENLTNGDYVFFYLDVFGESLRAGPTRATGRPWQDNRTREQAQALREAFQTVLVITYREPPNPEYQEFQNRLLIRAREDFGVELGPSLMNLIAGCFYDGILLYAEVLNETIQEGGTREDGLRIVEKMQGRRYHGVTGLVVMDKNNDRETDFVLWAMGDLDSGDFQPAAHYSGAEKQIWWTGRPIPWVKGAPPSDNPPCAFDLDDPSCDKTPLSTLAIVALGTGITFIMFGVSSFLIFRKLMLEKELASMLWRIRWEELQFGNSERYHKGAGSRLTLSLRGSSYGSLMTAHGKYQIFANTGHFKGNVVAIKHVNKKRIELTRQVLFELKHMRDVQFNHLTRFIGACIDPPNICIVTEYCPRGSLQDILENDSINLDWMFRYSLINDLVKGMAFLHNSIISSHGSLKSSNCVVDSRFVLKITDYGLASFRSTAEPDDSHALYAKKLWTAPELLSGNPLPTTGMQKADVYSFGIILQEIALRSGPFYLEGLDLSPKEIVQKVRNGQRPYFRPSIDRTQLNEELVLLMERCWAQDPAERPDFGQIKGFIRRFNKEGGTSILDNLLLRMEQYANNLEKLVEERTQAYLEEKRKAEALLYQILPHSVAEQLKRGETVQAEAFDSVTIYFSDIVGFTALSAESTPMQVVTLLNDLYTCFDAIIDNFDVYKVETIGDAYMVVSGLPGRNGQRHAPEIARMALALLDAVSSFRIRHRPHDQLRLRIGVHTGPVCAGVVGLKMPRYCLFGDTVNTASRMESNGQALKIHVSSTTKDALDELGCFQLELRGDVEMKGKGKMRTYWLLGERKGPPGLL
In short: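 cGMP-sensor HEK293/hNpr2 cells; 2% GloSensor reagent 2 h RT; compounds 30 min; baseline luminescence read; 1 nM hNppC agonist 20 min RT; final luminescence read by CCD camera. Antagonism = reduced post-agonist signal.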

[18] = qHTS Screen of the MIPE 4.0 Collection Against Ewings Sarcoma (RDES) (AID 1259252); note: nearly all actives have a fitted effect of over 35% in size
In short: as §1

Compound: CN(C)c1ccc(O)c2c1C[C@H]1C[C@H]3[C@H](N(C)C)C(=O)C(C(N)=O)=C(O)[C@@]3(O)C(=O)C1=C2O
- viability (% of control) [1]: 80%
- Potency [2]: inactive
- Potency [3]: inactive
- Potency [4]: 4.69 µM (active)
- Potency [5]: inactive
- Potency [6]: inactive
- Potency [7]: inactive

Compound: Cc1nc(Nc2ncc(C(=O)Nc3c(C)cccc3Cl)s2)cc(N2CCN(CCO)CC2)n1
- viability (% of control) [1]: 11.7%
- Potency [2]: inactive
- Potency [3]: inactive
- Potency [8]: 20.9 µM (active)
- Potency [9]: 20.9 µM (active)
- Potency [7]: inactive

Compound: COC1=C(OC)C(=O)C(CCCCCCCCCCO)=C(C)C1=O
- viability (% of control) [1]: 24.2%
- Potency [2]: inactive
- Potency [3]: inactive
- Potency [10]: 26.4 µM (active)
- Potency [5]: inactive
- Potency [6]: inactive
- Potency [7]: inactive

Compound: CC(S)C(=O)NCC(=O)O (stereo not given)
- viability (% of control) [1]: 100%
- Potency [2]: inactive
- Potency [3]: inactive
- Potency [8]: inactive
- Potency [10]: inactive
- Potency [5]: inactive
- Potency [6]: inactive
- Potency [7]: inactive

Compound: CCCOc1ccc2nc(NC(=O)OC)[nH]c2c1
- viability (% of control) [1]: 14.2%
- Potency [2]: inactive
- Potency [3]: inactive
- Potency [4]: 0.0093 µM (active)
- Potency [8]: 0.0066 µM (active)
- Potency [6]: inactive
- Potency [11]: 0.291 µM (active)

Compound: CC(C)c1ccc2c(c1)c(SC(C)(C)C)c(CC(C)(C)C(=O)O)n2Cc1ccc(Cl)cc1
- viability (% of control) [1]: 119%
- Potency [2]: inactive
- Potency [3]: inactive
- Potency [4]: 20.9 µM (active)
- Potency [12]: 18.7 µM (active)
- Potency [13]: inactive
- Potency [14]: 18.7 µM (active)
- Potency [9]: inactive
- Potency [7]: inactive
- Potency [15]: 13.1 µM (active)
- Potency [16]: inactive
- Potency [17]: inactive

Compound: NS(=O)(=O)c1cc(C(=O)O)c(NCc2ccco2)cc1Cl
- viability (% of control) [1]: 108%
- Potency [2]: inactive
- Potency [18]: inactive
- Potency [4]: inactive
- Potency [8]: inactive
- Potency [10]: inactive
- Potency [5]: inactive
- Potency [6]: inactive

Compound: O=C(O)c1cccc(-c2noc(-c3ccccc3F)n2)c1
- viability (% of control) [1]: 93.8%
- Potency [2]: inactive
- Potency [3]: inactive
- Potency [5]: inactive
- Potency [6]: inactive
